Experimental findings from PubChem BioAssay (NCI) are described below.

SMILES strings stand for the structures. Values joined by “and” are separate entries in the source; they are usually repeats but may differ in a detail not shown here. Equal entries are not always repeated. Compounds without any hit were thinned out: in the full panel of roughly 83,000, 20% have a hit.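 Results are percent growth after 48 hours of single-concentration exposure. 100 means growth as in untreated cells, lower positive values show inhibition; negative values down to -100 show cell death.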 Active and inactive are the calls of the source. How the source made its calls: active means growth percent below 10; inactive means the rest.

This test relates to ACHN renal. Description: NCI-60 one-dose screen, 48 h (100 = growth as untreated, 0 = no growth, -100 = all killed). The conditions noted are these: 10 µM unless noted.
With `CC1CCCC(=O)O1` (centres undefined), the growth was 99.2% (inactive) and 100% (inactive).
Take `Cc1ccc(S(=O)(=O)NCN2C(=O)c3ccccc3C2=O)cc1`: the growth was 108% (inactive).
`O=C(N/N=C/c1cccc2ccccc12)C1CC1`: the growth is 127% (inactive) and 110% (inactive).
Take `CN(C)CCCNC1=C(Cl)C(=O)c2ccccc2C1=O`: the growth is 92.7% (inactive) and 92.5% (inactive).
Regarding `COc1ccc2nc(Cl)cc(C)c2c1`, the growth was 105% (inactive) and 118% (inactive).
For `CN(C)c1ccc(C(=C2C=CC(=[N+](C)C)C=C2)c2ccccc2Cl)cc1`, the growth is 1.56% (active) and -64% (active).
Consider `OCc1ccccn1`, for which the growth is 107% (inactive).
`Nc1ccccc1SC1CC(=O)N(c2cccc3ccccc23)C1=O` (centres undefined): the growth was 97.5% (inactive).
As for `CC(=O)Nc1cccc2c1CCCC2`, the growth is 102% (inactive) and 110% (inactive).
Under `CCN1CCN(CCNc2nccc(-c3c(-c4cccc(O)c4)nc4sccn34)n2)S1(=O)=O` stands 47.5% (inactive) and 33.5% (inactive); under `NC(=O)c1ccccc1OCC(O)CO` (centres undefined), 103% (inactive); under `Nc1ccccc1Nc1ccccc1`, 85.5% (inactive) and 75.2% (inactive).
For `N/C(=N\N=C\c1ccc2c(c1)OCO2)N/N=C\c1ccc2c(c1)OCO2` the value was 111% (inactive) and 97.7% (inactive); for `N#C/C(=C/c1c(O)ccc2ccccc12)C(N)=O`, 92.4% (inactive).
As to `Oc1ccc(/C=C/c2ccccc2)cc1`, the growth is 17.3% (inactive) and 16.2% (inactive).
Turning to `COc1ccc2ccccc2c1/C=N/N1CCCCC1`, the growth is 99% (inactive).
Regarding `O=C(Nc1cccc(-n2ccc3c(NC(=O)c4ccccc4)nccc32)c1)c1ccc(Cl)c(C(F)(F)F)c1`, the growth is 13% (inactive) and 53.5% (inactive).
For `CCOc1ccc(Nc2c3ccccc3nc3ccccc23)cc1` the value was 84.9% (inactive) and -30.4% (active) and 6.25% (active).
For `CCOc1ccc2cc(-c3nn(CC4CCN(C)CC4)c4ncnc(N)c34)ccc2c1` the value was 96.5% (inactive) and 53.9% (inactive).
Consider `C[N+](C)(C)CN1C(=O)c2ccccc2C1=O`, for which the growth was 102% (inactive).
Consider `S=C(S)N1CCCC1`, for which the growth was 125% (inactive) and 110% (inactive).
Consider `O=C1C2=C(C(=O)c3ccccc31)C(O)(S(=O)(=O)O)C(O)(S(=O)(=O)O)C1N=CC=CC21` (centres undefined), for which the growth is 36.3% (inactive) and 32.8% (inactive).
Under `Cc1cc(O)c2c(c1)C(=O)c1cc(O)cc(O)c1C2=O` stands 87.8% (inactive) and 88.8% (inactive).
Under `CCN(CC)CCC(CNc1ccnc2cc(Cl)ccc12)c1ccc(OC)cc1` (centres undefined) stands 37.5% (inactive) and 33.3% (inactive); under `O=[N+]([O-])c1ccc2nc3c4ccccc4c4ccccc4c3nc2c1`, 57.3% (inactive); under `COc1cc2nc(N3CCC[C@@H](NC(=O)C4COc5ccccc5O4)C3)nc(N)c2cc1OC` (some centres undefined), 103% (inactive) and 96.4% (inactive).
In the case of `NC(=S)NN=C1CCC(C2CCCCC2)CC1` (centres undefined), the growth was 100% (inactive) and 98.8% (inactive).
For `CCOC(=O)c1sc(N)nc1-c1ccccc1`, the growth is 93.7% (inactive).
In the case of `Cc1ccc2nc3c(nc2c1)-c1cccc2cccc-3c12`, the growth is 68.6% (inactive).
For `CC(C)N=c1cc2n(-c3ccc(Cl)cc3)c3ccccc3nc-2cc1Nc1ccc(Cl)cc1` the value was 27.2% (inactive) and 30.9% (inactive) and 17.8% (inactive); for `CCN(CC)CCCC(C)Nc1ccnc2cc(Oc3ccccc3)ccc12` (centres undefined), 73.6% (inactive) and 80.6% (inactive); for `CN1C(=O)C(N=Nc2ccc([N+](=O)[O-])cc2)SC1=S` (centres undefined), 51.8% (inactive) and 56.5% (inactive).
For the molecule `COc1ccccc1NC(=O)OCC#CCOC(=O)Nc1ccccc1OC`, the growth is 104% (inactive) and 100% (inactive).
`O[C@H](c1cc(C(F)(F)F)nc2c(C(F)(F)F)cccc12)[C@@H]1CCCCN1`: the growth is 40.1% (inactive) and 45.8% (inactive).
On to `N#C/C(=C1C=C/C(=N/O)C(Br)=C/1)c1ccccc1`, for which the growth is 24.5% (inactive).
As for `CC1=C[C@H]2c3c(c(O)c(O)c4oc5cc(O)cc(O)c5c(=O)c34)[C@H](c3cc(O)c(O)c4oc5cc(O)cc(O)c5c(=O)c34)[C@H]2C(C)(C)C1`, the growth was 18.1% (inactive) and -7.12% (active).
For `COc1ccc(/C(C#N)=C/c2ccccn2)cc1` the value was 108% (inactive) and 109% (inactive).
`CC(=O)Oc1cc(C(=O)O)cc(OC(C)=O)c1OC(C)=O`: the growth was 112% (inactive) and 98.3% (inactive).
Under `COc1ccc(Cn2c(NCCN=C(N)N)nc(=O)n(Cc3ccc(F)cc3)c2=O)cc1` stands 97.7% (inactive) and 102% (inactive).
